Consider 40 compounds from PubChem BioAssay (NCATS).

Molecules are shown by their SMILES. Active and inactive are the calls of the source. Where a call stands in place of a potency, no number is given. Calls come from the whole dose curve; as a rule, active = well fitted inhibition curve with a large enough effect; inconclusive = small, poorly fitted or top-dose-only effect; inactive = no such curve, though single readings can be large or run the other way.

This assay is described as follows: qHTS assay for measurement of the activity of small molecule inhibitors on Zika virus induced Caspase-3 activity in human astrocytoma cells (AID 1224859). As to conditions: SNB-19 ZIKV-induced caspase-3/7, luminescence, 6 h; series mostly up to 45.7 µM. An excerpt: National Center for Advancing Translational Sciences [NCATS]
Johns Hopkins University School of Medicine
Increase in the Caspase-3 activity indicates an activation of apoptosis cell death pathway caused by Zika virus infection in certain types of neuronal cells including human neural progenitor cells (hNPCs), astrocytes, and astrocytoma cell line (SNB-19). This cell-based caspase-3 activity assay measures the increased caspase-3 activity in the astrocytoma cell line (SNB-19) after a 6-hour Zika virus infection with a luminescence readout. A decrease in the luminescence signal in this assay by small molecule treatment indicates an inhibitory effect of that small molecule on the Zika virus induced caspase-3 activity that may correlate with its effect on reduction of Zika virus caused cell death.
The medium for SNB-19 cells is composed of RPMI 1640 (ATCC, Cat.# 30-2001), 10% fetal bovine serum (FBS) (GE healthcare Life Sciences, Cat.# SH30071.03), and 1% Pen/Strep (Gibco, Cat.# 15140-122). A Caspase-Glo 3/7 assay kit (catalog number G8092; Promega, Madison, WI) was used to detect caspase-3 activity induced by Zika virus infection in human cells. The reagent mixture was reconstituted as described in the protocol from the manufacturer. Polystyrene tissue culture treated and PDL coated white plates were obtained from Greiner Bio-One (Monroe, NC). Cells were seeded in 384- or 1536-well assay plates and cultured at 37 C with 5% CO2 for 16 to 20 hours. The typical cell seeding density in the 1536-well plate assay is 250 cells/well in 3ul medium for SNB-19 cells in tissue culture treated plates. Compounds were added to cells and incubated for one hour before addition of ZIKV solution to cells (2 FFU/cell). After incubation at 37 C with 5% CO2 for 6 hours, the reagent mixture of Caspase-Glo 3/7 assay kit was added to each well, followed by incubation at room temperature for 30 minutes. The luminescence intensity of the assay plates was measured using a ViewLux plate reader (PerkinElmer). Data were normalized by using the cell-containing wells without ZIKV as a negative control (0% induction of caspase 3/7 activity) and wells containing ZIKV infected cells (Caspase-3 activity induced) as a positive control (100% induction of caspase 3 activity). The percentage inhibitions of the increased Caspase-3 activity by small molecule inhibitors were then calculated.
A general note: In qHTS, concentration-response curves come from the screen itself.
For `CCN1C[C@]2(OC(=O)c3ccccc3NC(C)=O)CC[C@H](OC)[C@@]34[C@H]5CC6[C@@H](OC)C[C@](O)(C(C[C@@H]23)[C@@H]14)[C@@]5(O)[C@@H]6OC`, the Potency result is “inactive”.

`CC(=O)OCC1=C(C(=O)O)N2C(=O)[C@@H](N)[C@@H]2SC1`: the Potency result was “inactive”.

As to `CO/C=C(/C(=O)OC)c1ccccc1Oc1cc(Oc2ccccc2C#N)ncn1`, the Potency result is “inactive”.

Consider `Cc1ccccc1-n1c(Cn2ncc3c(N)ncnc32)nc2cccc(C)c2c1=O`, for which the Potency entry is “inactive”.

For `CC(N[C@H]1C[C@H]1c1ccccc1)c1ccc2c(c1)OCCO2` (stereo not given in full), the Potency result is “inactive”.

With `O=C(Nc1ccncc1)C(=O)c1cn(Cc2ccc(Cl)cc2)c2ccccc12`, the Potency entry is “inactive”.

Consider `S=C(NC1CCCCC1)N1CCC(c2cnc[nH]2)CC1`, for which the Potency result was “inactive”.

Turning to `CS(=N)(=O)CC[C@H](N)C(=O)O` (stereo not given in full), the Potency result is “inactive”.

In the case of `CCOC(=O)c1c(C(C#N)=CN)c2ccc(Cl)c(Cl)c2n1C`, the Potency entry was “inactive”.

Turning to `Fc1cc(Br)ccc1CBr`, the Potency result is “inactive”.

Turning to `CCCCCCCCc1ccc(O)cc1`, the Potency result is “inactive”.

In the case of `CC(=O)Nc1ccc(OC[C@](C)(O)C(=O)Nc2ccc([N+](=O)[O-])c(C(F)(F)F)c2)cc1`, the Potency result is “inactive”.

Take `CC(=O)N(C)c1cccc(-c2ccnc3c(C(=O)c4cccs4)cnn23)c1`: the Potency entry is “inactive”.

As for `CCC1(CCC(C)C)C(=O)NC(=O)NC1=O`, the Potency entry was “inactive”.

On to `NC1=NC(=O)N2CC12` (stereo not given), for which the Potency entry was “inactive”.

With `O=S(=O)(O)C(F)(F)C(F)(F)C(F)(F)C(F)(F)F`, the Potency result was “inactive”.

For `CCOP(=O)(OCC)C(C)NC(=O)N(CCCl)N=O` (stereo not given), the Potency entry is “inactive”.

`CC(C)NCC(O)c1ccc([N+](=O)[O-])cc1` (stereo not given): the Potency entry was “inactive”.

`CC(C)Oc1cccnc1N(C)C1CCN(Cc2ccccc2)CC1`: the Potency entry is “inactive”.

Regarding `Clc1ccccc1C(c1ccccc1)(c1ccccc1)n1cccn1`, the Potency result is “inactive”.

Turning to `Nc1ccc(Sc2ccc(N)cc2)cc1`, the Potency entry is “inactive”.

As for `C[C@]12CC[C@H]3[C@@H](CCC4=CC(=O)CC[C@@]43C)[C@H]1CC[C@H]2O`, the Potency result was “inactive”.

With `OCCCBr`, the Potency entry is “inactive”.

As to `CC(=Cc1csc(C)n1)[C@@H]1C[C@H]2O[C@@H]2CCC[C@H](C)[C@@H](O)[C@@H](C)C(=O)C(C)(C)[C@@H](O)CC(=O)O1`, the Potency entry is “inactive”.

In the case of `CCCC[N+]1(C)[C@H]2CC(OC(=O)[C@H](CO)c3ccccc3)C[C@H]1[C@H]1O[C@H]12` (stereo not given in full), the Potency entry was “inactive”.

As for `O=C(Oc1ccc([N+](=O)[O-])cc1)N1CCC(C(O)(c2ccc3c(c2)OCO3)c2ccc3c(c2)OCO3)CC1`, the Potency entry is “inactive”.

For the compound `C[C@]12CCC3C(CC[C@H]4C[C@H](O)CC[C@]34C)C1CC[C@@H]2C(=O)CO` (stereo not given in full), the Potency result is “inactive”.

Take `CC(C)(O)C=CC(=O)[C@](C)(O)[C@H]1[C@H](O)C[C@]2(C)[C@@H]3CC=C4[C@@H](C=C(O)C(=O)C4(C)C)[C@]3(C)C(=O)C[C@@]12C`: the Potency entry was “inactive”.

As to `COc1cc([C@@H]2c3cc4c(cc3[C@@H](O)C3COC(=O)C32)OCO4)cc(OC)c1O` (stereo not given in full), the Potency entry is “inactive”.

Regarding `C[C@](O)(COc1ccc(C#N)cc1)C(=O)Nc1ccc(C#N)c(C(F)(F)F)c1`, the Potency result is “inactive”.

`C=CCON=C(C[C@H]1O[C@@H]2O[C@]3(C)CC[C@@H]4[C@H](C)CC[C@@H]([C@H]1C)[C@@]24OO3)[C@H]1O[C@@H]2O[C@]3(C)CC[C@H]4[C@H](C)CC[C@@H]([C@@H]1C)[C@@]24OO3`: the Potency entry was “inactive”.

`Cc1c(N)nc([C@H](CC(N)=O)NC[C@@H](N)C(N)=O)nc1C(=O)N[C@H](C(=O)N[C@@H](C)[C@H](O)[C@@H](C)C(=O)N[C@@H](C(=O)NCCc1nc(-c2nc(C(=O)NCCC[S+](C)C)cs2)cs1)[C@@H](C)O)C(O[C@H]1O[C@H](CO)[C@H](O)[C@@H](O)[C@@H]1O[C@H]1O[C@H](CO)[C@@H](O)[C@H](OC(N)=O)[C@H]1O)c1cnc[nH]1` (stereo not given in full): the Potency entry was “inactive”.

For the compound `Cn1cnc(CCN)c1`, the Potency result was “inactive”.

As for `NCc1cc(=O)[nH]o1`, the Potency result was “inactive”.

On to `CC1=C(C(=O)O)N2C(=O)[C@@H](N)[C@H]2SC1`, for which the Potency entry is “inactive”.

For the compound `COc1nn(CSP(=S)(OC)OC)c(=O)s1`, the Potency entry is “inactive”.

For the compound `Cc1cc(O)ccc1Cl`, the Potency result is “inactive”.

For `Cc1ccc(Cl)c(O)c1`, the Potency result was “inactive”.

Turning to `NC(N)=NOCCC(N)C(=O)O` (stereo not given), the Potency entry is “inactive”.

For the compound `O=C(Cc1ccc(Cl)c(Cl)c1)N1CCCCC1CN1CCCC1` (stereo not given), the Potency entry was “inactive”.
